This note sets out measurements from PubChem BioAssay (Tox21).

The nature of experiment [1]: qHTS assay for small molecule disruptors of the mitochondrial membrane potential - cell viability (AID 720634; calls by dose curve;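 also: human HepG2 liver cancer cells; nearly all actives have a fitted effect of over 20% in size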). The method, boiled down: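 Measuring cytotoxicity alongside mitochondrial potential, the screen quantified ATP by luminescence in HepG2 cells after 1 hr compound incubation and a 30 min room-temperature CellTiter-Glo step.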
On the technique in general: Quantitative high-throughput screening tests each substance at several concentrations.

Experiment [2] in a line: qHTS assay to test for compound auto fluorescence at 590 nm (red) in HepG2 cells (AID 720674). In outline: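 Rose Bengal sodium served as the red fluorophore standard. HepG2 monolayers (overnight attachment, MEM with 10% FBS) were exposed to test compounds for 1 hr at 37 C and read at Ex 540/Em 590 nm.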
The nature of experiment [3]: qHTS assay to test for compound auto fluorescence at 535 nm (green) in HepG2 cells (AID 720675).
Experiment [4] can be described thus: qHTS assay to test for compound auto fluorescence at 460 nm (blue) in HEK293 cells (AID 720678). In outline:
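Blue read-out at excitation 405 nm and emission 460 nm follows overnight compound exposure of HEK293 cells at 37C in 5% CO2. Activity is given as auto fluorescence equivalency to triamterene.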

Experiment [5] in a line: qHTS assay to test for compound auto fluorescence at 590 nm (red) in HEK293 cells (AID 720679). In outline: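 Red channel, Ex/Em 540/590nm; signal expressed as equivalency to Rose Bengal sodium. HEK293, 2,000 cells/well, 10% dialyzed FBS; 23 nL compound pinned after 4-5 hr attachment; overnight 37C/5% CO2 before reading.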
Experiment [6] can be described thus: qHTS assay to test for compound auto fluorescence at 460 nm (blue) in HEK293 cell free culture (AID 720681). In outline:
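Test compounds were pinned into cell-free culture medium (DMEM with 10% FBS) and fluorescence was read directly at Ex/Em 405/460 nm. Signals were expressed as fluorescence equivalents of triamterene, with DMSO vehicle as control.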

Experiment [7] in a line: qHTS assay to test for compound auto fluorescence at 535 nm (green) in HEK293 cell free culture (AID 720682). In outline: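 Intrinsic compound fluorescence is measured in culture medium containing 10% FBS, with excitation at 485 nm and detection at 535 nm, referenced to fluorescein.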
A short description of experiment [8]: qHTS assay to test for compound auto fluorescence at 590 nm (red) in HEK293 cell free culture (AID 720683). The method, boiled down:
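Tox21 10K library compounds were pinned into cell-free DMEM with 10% FBS and fluorescence was read at excitation 540 nm. Activity is expressed as Rose Bengal sodium equivalency.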

Experiment [9] is described as follows: qHTS assay to test for compound auto fluorescence at 460 nm (blue) in HepG2 cell free culture (AID 720685). In outline:
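Compound (23 nL) or DMSO pinned into cell-free MEM with 10% FBS; blue fluorescence read at 405/460 nm excitation/emission, expressed as auto-fluorescence equivalency to triamterene.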

Experiment [10] is described as follows: qHTS assay to test for compound auto fluorescence at 535 nm (green) in HepG2 cell free culture (AID 720686).
The nature of experiment [11]: qHTS assay to test for compound auto fluorescence at 460 nm (blue) in HepG2 cells (AID 720687). In outline:
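Cells (2,000/well in MEM with 10% FBS) attached overnight at 37 C, then were exposed to compound or DMSO for 1 hr at 37 C, 5% CO2. Fluorescence read at Ex/Em 405/460 nm, expressed as triamterene-equivalent signal.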

Experiment [12] is described as follows: qHTS assay for small molecule agonists of the p53 signaling pathway - cell viability (AID 651633; calls by dose curve; also: nearly all actives have a fitted effect of over 30% in size; also: potency is read from the fitted curve at half-maximal effect). In outline: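 p53RE-bla cells, seeded at 4,000 per well and rested 5 h at 37 C/5% CO2, received compounds in DMSO for 16 h at 37 C. CellTiter-Glo was then added, and luminescence was read after 30 min at room temperature to gauge cytotoxicity.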
The nature of experiment [13]: qHTS assay for small molecules that induce genotoxicity in human embryonic kidney cells expressing luciferase-tagged ATAD5 - cell viability (AID 651634; calls by dose curve; also: nearly all actives have a fitted effect of over 25% in size; also: potency is read from the fitted curve at half-maximal effect). The method, boiled down:
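Seeding of 2,000 HEK293T ATAD5-luciferase cells per well preceded pin-tool compound transfer. Plates sat 15.5 hr at 37C under 5% CO2, then fluorescence was read after 30 min with CellTiter-Fluor.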

Experiment [14] in a line: qHTS assay to test for compound auto fluorescence at 535 nm (green) in HEK293 cells (AID 720680).
Experiment [15] is described as follows: qHTS assay to test for compound auto fluorescence at 590 nm (red) in HepG2 cell free culture (AID 720684). The method, boiled down: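 Measured in medium alone (MEM containing 10% FBS) following pintool addition of compound; emission at 590 nm with 540 nm excitation, referenced to Rose Bengal sodium.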
Experiment [16] in a line: qHTS assay for small molecules that induce genotoxicity in human embryonic kidney cells expressing luciferase-tagged ATAD5 (AID 651632). Also: nearly all actives have a fitted effect of over 15% in size. The method, boiled down: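 Reporter cells (HEK293T) express luciferase-tagged ATAD5, a protein that accumulates after DNA damage. Treat 16 hr at 37C/5% CO2, add Amplite, wait 30 min at RT, and read luminescence.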
Experiment [17] in a line: qHTS assay for small molecule disruptors of the mitochondrial membrane potential (AID 720635). Also: potency is read from the fitted curve at half-maximal effect. In outline:
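HepG2 cells (2,000/well) attached overnight at 37C, then took compound for 1 hr at 37C, 5% CO2. Mito-MPS dye was added for 30 min; fluorescence was read at 490/535 nm (monomers) and 540/590 nm (aggregates).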

Experiment [18] concerns the target Glucocorticoid receptor (Homo sapiens) (UniProt P04150). The experiment can be described thus: qHTS assay to identify small molecule agonists of the glucocorticoid receptor (GR) signaling pathway (AID 720691; active = well fitted activation curve with a large enough effect in the signal ratio in the repeat runs, not every such curve was filed as active; the % refers to the signal ratio). As to conditions: GR-bla HeLa, beta-lactamase reporter ratio, 18 h; activation: at 62.4 µM (top of the series). In outline: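 Reporter read-out: fluorescence intensity following 2 h room-temperature LiveBLAzer B/G FRET substrate loading. Prior step: GR-bla HeLa cells held 4 h, then treated 18 h at 37 C.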

For experiment [19] the target is unchanged. The experiment can be described thus: qHTS assay to identify small molecule antagonists of the glucocorticoid receptor (GR) signaling pathway (AID 720692; active = well fitted inhibition curve with a large enough effect in the signal ratio in the repeat runs, not every such curve was filed as active; the % refers to the signal ratio; also: potency is read from the fitted curve at half-maximal effect). In outline: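 Dexamethasone (5 nM final) stimulated a stably integrated GRE-beta-lactamase reporter in HeLa cells during 18 h co-incubation with compounds; signal was quantified as fluorescence intensity of B/G FRET substrate after 2 h.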

Several values for one entry are separate records, joined by “and”; a condition that tells them apart may be missing. Equal entries are not always repeated. Unmarked numbers belong to inactive results. Records with an inconclusive call do not appear. Activity calls are given as the source filed them. Unless noted, calls follow the shape of the dose curve; as a rule, active = well fitted curve in the direction sought with a large enough effect in the repeat runs; inconclusive = weak or mixed curves; inactive = no such curve, though single readings can be large; an effect the other way counts as inactive or inconclusive.
% is scaled to controls: 0 for no effect and ±100 for the full control effect.

Chain of Glucocorticoid receptor (Homo sapiens) (P04150 whole entry, looked up): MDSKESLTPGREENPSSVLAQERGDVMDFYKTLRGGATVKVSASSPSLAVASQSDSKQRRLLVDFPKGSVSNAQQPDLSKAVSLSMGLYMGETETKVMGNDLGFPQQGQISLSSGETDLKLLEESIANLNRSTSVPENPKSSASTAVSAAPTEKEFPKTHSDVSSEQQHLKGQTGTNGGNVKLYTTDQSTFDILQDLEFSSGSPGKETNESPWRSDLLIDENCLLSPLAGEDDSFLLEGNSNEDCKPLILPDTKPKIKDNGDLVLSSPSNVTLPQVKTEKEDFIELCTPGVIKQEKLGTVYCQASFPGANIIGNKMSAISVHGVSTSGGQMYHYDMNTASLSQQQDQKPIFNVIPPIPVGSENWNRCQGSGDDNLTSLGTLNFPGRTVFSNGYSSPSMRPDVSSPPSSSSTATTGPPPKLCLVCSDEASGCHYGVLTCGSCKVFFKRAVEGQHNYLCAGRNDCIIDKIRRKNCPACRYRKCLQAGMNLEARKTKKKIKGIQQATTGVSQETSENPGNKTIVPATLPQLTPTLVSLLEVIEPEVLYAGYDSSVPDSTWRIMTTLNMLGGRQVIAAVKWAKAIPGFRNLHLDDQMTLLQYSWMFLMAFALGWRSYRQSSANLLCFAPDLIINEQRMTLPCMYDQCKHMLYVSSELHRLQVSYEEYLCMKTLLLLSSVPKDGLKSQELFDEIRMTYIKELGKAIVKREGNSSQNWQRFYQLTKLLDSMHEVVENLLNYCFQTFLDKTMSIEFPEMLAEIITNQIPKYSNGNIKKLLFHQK

`Cc1c(-c2ccc(O)cc2)n(Cc2ccc(OCCN3CCCCCC3)cc2)c2ccc(O)cc12`: the Potency entry in experiment [1], in [2], in [3], in experiment [4], in [5] and in [6] was “inactive” each time. In addition, the Potency result in experiment [7], in experiment [8], in [9], in experiment [10] and in experiment [11] was “inactive” each time.
`O=C1c2c(O)ccc(O)c2C(=O)c2c(NCCNCCO)ccc(NCCNCCO)c21`: the Potency in experiment [12] was 4.52 µM (active); in experiment [13], 9.02 µM (active). For the same compound, in experiment [1], the Potency result was “inactive”. Also, the fluorescence, relative to Rose Bengal in experiment [2] is 0.231% [at 18.6 µM]. For the same compound, the fluorescence, % of fluorescein control in [3] was -0.149% [at 18.6 µM]; in experiment [10] it was -0.22% [at 18.6 µM]. The fluorescence, % of triamterene in experiment [4] is -0.405% [at 18.6 µM]. In addition, the fluorescence, % of fluorescent control in experiment [5] was -1.36% [at 18.6 µM]; in experiment [6], -0.133% [at 18.6 µM]; in experiment [8] it was -0.213% [at 18.6 µM]; in experiment [9] it was -0.123% [at 18.6 µM]; in experiment [11] it was -0.0158% [at 18.6 µM]. For the same compound, in [14], the fluorescence, % of fluorescein was 0.0058% [at 18.6 µM]. Besides, the activity change in experiment [7] was -0.248% [at 18.6 µM, hits give high values]. For the same compound, in [15], the fluorescence, % of Rose Bengal is -0.463% [at 18.6 µM].
For `CC=O`, the Potency result in experiment [16], in experiment [2], in experiment [3], in [4], in [5] and in experiment [6] was “inactive” each time. Moreover, the Potency entry in [7], in experiment [8], in experiment [15], in [10] and in [11] was “inactive” throughout.
`CN1[C@@H]2CC[C@H]1CC(OC(=O)C(CO)c1ccccc1)C2` (some centres undefined): the Potency result in experiment [1], in [17], in experiment [2], in [3], in experiment [4] and in experiment [5] was “inactive” each time. Besides, the Potency result in experiment [14], in experiment [6], in [7], in experiment [8], in [15] and in [9] was “inactive” throughout. The Potency result in experiment [10], in [11], in [18] and in [19] was “inactive” throughout.
As for `C=C(c1ccc(C(=O)O)cc1)c1cc2c(cc1C)C(C)(C)CCC2(C)C`, the Potency entry in [16], in [1], in experiment [2], in experiment [3], in experiment [4] and in experiment [5] was “inactive” each time. Further, the Potency result in [14], in [6], in [7], in experiment [8], in experiment [9] and in experiment [10] was “inactive” in each case. For the same compound, the Potency result in [11] was “inactive”. Moreover, the Potency in [17] was 9.44 µM (active) and 21.7 µM (active); in [19], 9.77 µM (active).
As to `NC(=O)C(=O)N/N=C/c1ccc([N+](=O)[O-])o1`, the Potency entry in experiment [16], in experiment [13], in [2], in experiment [3], in experiment [4] and in experiment [5] was “inactive” each time. Moreover, the Potency entry in [14], in experiment [6], in experiment [7], in experiment [8], in experiment [10] and in [11] was “inactive” throughout. Besides, the Potency result in experiment [19] is “inactive”.
On to `CC(=O)OC(OC(C)=O)c1ccc([N+](=O)[O-])o1`, for which the Potency in [13] was 62.2 µM (active); in [17] it was 31.2 µM (active); in experiment [19] it was 55.9 µM (active). Besides, the Potency entry in experiment [2], in experiment [3], in experiment [4], in experiment [5], in experiment [14] and in experiment [6] was “inactive” each time. Besides, the Potency result in experiment [7], in [8], in experiment [15], in experiment [10] and in experiment [11] was “inactive” each time.
As to `Cc1cc(Nc2ccc(O)cc2)ccc1N`, the Potency entry in experiment [12], in experiment [2], in experiment [3], in [4], in experiment [5] and in experiment [14] was “inactive” each time. Moreover, the Potency entry in [6], in experiment [7], in experiment [15], in experiment [9], in experiment [10] and in [11] was “inactive” in each case. Also, the Potency in experiment [13] is 27.2 µM (active); in experiment [17], 6.82 µM (active).
